This passage reports parasite growth results from the supplement of paper PMC4894684.

Each structure is given as a SMILES string. Structures can show the parent of a compound that is named as a salt. ± gives the standard deviation of the averaged measurements. Where only a bound is given, the exact number is not on record here.

For the experiment, the system named is Toxoplasma gondii RH (in HFF). Kind of experiment: parasite growth relative to the screen mean (all compounds = 100%); higher = less inhibition of parasite growth. The conditions noted are these: 5 µM; 72 h; oxygen 21 %. The gist of the method: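 Library compounds, held as 10 mM DMSO stocks, were pinned to 5 µM final onto confluent human foreskin fibroblasts in 96-well plates. The cells were infected within 2 h with RH β-Gal–GFP Toxoplasma (MOI 1:5), grown 72 h at 21% O2, and assayed for parasite number by CPRG β-Gal using in-plate standard curves. Growth is reported relative to the screen mean, in which all compounds = 100%, averaged over two screens, and CellTiter-Blue checked uninfected host-cell viability.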
In the case of `COc1cc(C(=O)OCCCN2CCCN(CCCOC(=O)c3cc(OC)c(OC)c(OC)c3)CC2)cc(OC)c1OC` [Dilazep dihydrochloride], the parasite growth came out at 54.3 ± 11%.
Consider `CN(C(=O)CCCOc1ccc2[nH]c(=O)ccc2c1)C1CCCCC1` [Cilostamide], for which the parasite growth was found to be 69.6 ± 26%.
For `O=Nc1ccc(O)c2ncccc12` the value was under 0%.
For `c1ccc(CN2CCC3(CCc4ccccc43)CC2)cc1` [L-693,403 maleate] the value was 135 ± 10%; for `Nc1ncnc2c1ncn2[C@@H]1O[C@H](CO)C[C@H]1O` [Cordycepin], 122 ± 20%.
The same measure for `CC(C)(C)c1ccc(S(=O)(=O)/C=C/C#N)cc1`: 127 ± 30%; for `O=C(O)c1ccc2cc(-c3ccc(O)c(C45CC6CC(CC(C6)C4)C5)c3)ccc2c1`: 181 ± 36%.
As to `CC(=O)NNC(=O)N1Cc2ccccc2Oc2ccc(Cl)cc21`, the parasite growth was found to be 136 ± 40%.
The same measure for `COc1cccc(OC)c1OCCNCC1COc2ccccc2O1` (stereo not drawn) [WB 4101 hydrochloride]: 93.3 ± 33%.
The compound `CCCC[C@@H](C=O)NC(=O)[C@H](CC(C)C)NC(=O)OCc1ccccc1` [Calpeptin] returned a parasite growth of 19.9 ± 4.8%.
For the compound `O=C(Nc1ccccc1)N[C@@H]1C[C@@H](C(=O)O)Nc2cc(Cl)cc(Cl)c21`, the parasite growth is 104 ± 3.9%.
For `CCN(CC)CCCCNc1ncc2cc(-c3c(Cl)cccc3Cl)c(NC(=O)NC(C)(C)C)nc2n1` the value was under 0%.
The same measure for `NC(C(=O)O)c1cc(O)cc(O)c1` (racemic): 142 ± 15%; for `CCCOc1ccc(Br)cc1-c1cc(-c2ccc(Cl)cc2)[nH]c1-c1ccncc1`: 37 ± 9%.
The same measure for `N=C(N)SCCc1ccc(OCc2ccc([N+](=O)[O-])cc2)cc1` [KB-R7943 mesylate]: under 0%; for `CCN(CC)c1ccc(/C=N/NC(=O)c2ccc(O)cc2)cc1`: 115 ± 28%.
In turn, `O=[N+]([O-])c1cccc2cn[nH]c12` [7-Nitroindazole] registered a parasite growth of 124.7 ± 0.72%.
The same measure for `O=C(O)Cc1nn(Cc2ccc(Br)cc2F)c(=O)c2ccccc12` [Statil]: 91.7 ± 26%.
The same measure for `COc1ccc(NC(=O)c2ccc(-c3ccc(-c4noc(C)n4)cc3C)cc2)cc1OCCN(C)C`: under 0%; for `CC(C)(C)NC[C@H](O)COc1nsnc1N1CCOCC1` [(S)-Timolol maleate]: 119 ± 1.7%.
Consider `NC(=O)c1ccc2[nH]ccc2c1`, for which the parasite growth was found to be 91.2 ± 12%.
For `Cc1ccc(NC2=CC(=O)c3sc(C)nc3C2=O)cc1` [Ryuvidine] the value was under 0%.
In the case of `CCS(=O)(=O)N(C)[C@H]1c2cc(C#N)ccc2OC(C)(C)[C@@H]1O` [(-)-[3R,4S]-Chromanol 293B], the parasite growth is 121 ± 9.2%.
For `CC1CCN(CCCC(=O)c2ccc(F)cc2)CC1` [Melperone hydrochloride] the value was 126 ± 12%; for `C1COC(NC(C2CC2)C2CC2)=N1` [Rilmenidine hemifumarate], 125 ± 13%.
The same measure for `COCCOC(=O)C1=C(C)NC(C)=C(C(=O)OC(C)C)C1c1cccc([N+](=O)[O-])c1` (stereo not drawn) [Nimodipine]: 117 ± 13%.
For `N#C/C(=C\c1ccc(O)c(O)c1)C(=O)NCc1ccccc1` the value was 148 ± 13%; for `CCOc1ccccc1OC(c1ccccc1)C1CNCCO1` (stereo not drawn) [Reboxetine mesylate], 102 ± 5.2%.
As to `Nc1nc(N)nc(-c2cc(Cl)ccc2Cl)n1` [Irsogladine maleate], the parasite growth was 127 ± 27%.
For `CC(C)(C(=O)O)c1ccc(C(O)CCCN2CCC(C(O)(c3ccccc3)c3ccccc3)CC2)cc1` (stereo not drawn) [Fexofenadine hydrochloride] the value was 122 ± 26%; for `CNC(=O)[C@H]1O[C@@H](n2cnc3c(NCc4cccc(I)c4)ncnc32)[C@H](O)[C@@H]1O`, 117 ± 14%; for `CN1[C@@H](CC(=O)c2ccccc2)CCC[C@H]1C[C@H](O)c1ccccc1` [Lobeline hydrochloride], 179 ± 40%.
For `Nc1ccc(-c2cccc3c(=O)cc(N4CCOCC4)oc23)cc1` the value was 104 ± 7.9%; for `O=C(O)Cc1cccc(OCCCN(Cc2cccc(C(F)(F)F)c2Cl)CC(c2ccccc2)c2ccccc2)c1` [GW 3965 hydrochloride], 105 ± 15%.
The same measure for `CN(C)c1ccc(/C=C2/C(=O)Nc3ccccc32)cc1`: 124 ± 26%.
Regarding `CC1CCN(CC[C@H]2CCCN2S(=O)(=O)c2cccc(O)c2)CC1`, the parasite growth turned out to be 120 ± 15%.
`CC[C@H](NC(=O)c1c(C)c(-c2ccccc2)nc2ccccc12)c1ccccc1` came in with a parasite growth of 98.6 ± 3.1%.
With `O=c1[nH]c2cc(C(F)(F)F)c(N3CCOCC3)cc2n(CP(=O)(O)O)c1=O`, the parasite growth worked out at 118 ± 4%.
